Source: PubChem BioAssay AID504834 (National Center for Advancing Translational Sciences (NCATS), 2011)
Hit rate of the full screen: of about 320,000 compounds, about 22,000 (6.9%) were called active. About 27% were inconclusive and are not listed. For the sample, actives were picked, then their nearest neighbours and some compounds at random. Values without a mark were called inactive. Calls follow the shape of the dose curve; as a rule, active = well fitted inhibition curve with a large enough effect; inconclusive = small, poorly fitted or top-dose-only effect, or another doubt; inactive = no such curve, though single readings can be large or run the other way.

assay: Primary qHTS for delayed death inhibitors of the malarial parasite plastid, 96 hour incubation; details: P. falciparum luciferase reporter growth; series mostly up to 28.7 µM; activity change, negative = inhibition: at the top concentration
Summary of the method: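 Delayed-death screen, second-generation endpoint: infected erythrocytes, 2% hematocrit, 0.05% parasitemia final; 96 hours at 37 C, 5% CO2; luciferase detection reagent; luminescence decrease equals reduced growth.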
% is scaled to controls: 0 for no effect and ±100 for the full control effect; potency is read from the fitted curve at half-maximal effect.

| SMILES | activity change, negative = inhibition | Potency |
| --- | --- | --- |
| Cc1cccc(N2CCN(C(C)C(=O)N3CCc4ccccc43)CC2)c1C (stereo not drawn) | -15.4% |  |
| Cc1cc(Cl)ccc1OCCCC(=O)NCc1ccccn1 | -1.6% |  |
| O=C(NC(Cc1ccc(O)cc1)C(=O)O)/C(=C/c1ccccc1)NC(=O)c1ccccc1 (stereo not drawn) |  | 11.7 µM (active) |
| CC1=NN(C(=O)CCCc2ccccc2)C(O)(C(F)(F)F)C1 (stereo not drawn) | -30.7% |  |
| COc1cc2c(cc1OC)C(C(=O)Nc1cc(C)c(OC)c(C)c1)CC(=O)N2 (stereo not drawn) | 24.4% |  |
| O=C(CCc1nnc2ccc(NCc3ccco3)nn12)Nc1cc(F)ccc1F | -2.28% |  |
| CN(C)c1ccc(CNC(=O)CN2C(=O)COc3ccc(S(=O)(=O)N4CCCC4)cc32)cc1 | 12.7% |  |
| COC(=O)Cn1cnc2scc(-c3ccc(C)c(C)c3)c2c1=O |  | 10.4 µM (active) |
| CCOC(=O)c1c(NC(=O)CSc2nnc(CNc3ccc(C)cc3C)o2)sc(C)c1C |  | 8.28 µM (active) |
| C=CCn1c(SCn2nnc3ccccc3c2=O)nnc1-c1ccc(Cl)cc1 |  | 11.7 µM (active) |
| CC(C)[C@H](NC(=O)N1c2ccccc2NC(=O)[C@@H]1C(C)C)C(=O)N[C@H](C(=O)O)c1ccccc1 |  | 8.28 µM (active) |
| O=S(=O)(c1ccc(Cl)cc1)c1nc(-c2ccccc2F)oc1NCCN1CCOCC1 | -26.1% |  |
| COc1ccc(CNC(=O)c2ccc(Br)s2)cc1OC | 5.99% |  |
| CCN(CC(=O)NCc1cccs1)C(=O)/C=C/c1ccc(C)cc1 | -23.7% |  |
| O=C(NCc1cccs1)c1ccc(Br)o1 | 26.7% |  |
| Cc1nnc2n1N=C(c1ccccc1)CS2 | 22% |  |
| Cn1c(=O)c2sccc2n(Cc2ccc(Br)cc2)c1=O | 161% |  |
| CC(C)Nc1ccc(-n2nc3ccccc3[n+]2[O-])cc1 | -11.5% |  |
| Cc1ccc(CN2CCNC(=O)C2CC(=O)NCc2csc(C(C)C)n2)cc1 (stereo not drawn) |  | 11.7 µM (active) |
| Cc1ccc(S(=O)(=O)N2CCN(C(=O)c3ccc(-n4cncn4)c([N+](=O)[O-])c3)CC2)cc1 | -5.29% |  |
| CCC(=O)Nc1ccc2c(c1)nc(CCN1CCN(c3ccccn3)CC1)n2C | -14.1% |  |
| O=C(O)c1cc(S(=O)(=O)N(Cc2ccccc2)c2ccccc2)ccc1Cl | 68.6% |  |
| CN(C(=O)COC(=O)Cn1cnc2c1c(=O)n(C)c(=O)n2C)C1(C#N)CCCCC1 | 14.8% |  |
| Cc1noc(NS(=O)(=O)c2ccc(NC(=O)c3oc4ccc(F)cc4c3C)cc2)c1C | 1.56% |  |
| COc1cccc(C(=O)NCCSc2ccc(Br)cc2)c1 | -24.1% |  |
| CCCCn1c(N)c(N(CC(C)C)C(=O)c2ccc(-n3c(C)ccc3C)cc2)c(=O)[nH]c1=O | -32.2% |  |
| COc1ccc(-n2ncc3c(N4CCCc5ccccc54)ncnc32)cc1 |  | 13.1 µM (active) |

| SMILES | activity change, negative = inhibition | Potency |
| --- | --- | --- |
| CN(CCc1ccccn1)C1CCCN(S(=O)(=O)c2ccccc2Cl)C1 (stereo not drawn) | -0.441% |  |
| O=C(CC1SC(N2CCCC2)=NC1=O)Nc1ccc(C(=O)NCCc2ccc(F)cc2)cc1 (stereo not drawn) |  | 10.4 µM (active) |
| NS(=O)(=O)c1ccc(CCNc2nc(C(F)(F)F)nc3ccccc23)cc1 | 2.6% |  |
| COc1ccccc1N(CC(=O)NC1CCCC1)C(=O)C1(C)CC(=O)N=C2C=CC(C)=CN21 (stereo not drawn) | 10.9% |  |
| COCc1c(C(=O)OCC(=O)Nc2ccc(OC(F)F)cc2)oc2ccccc12 | -20.6% |  |
| COc1cccc(Cn2cnc3c([N+](=O)[O-])c(C)c(C)cc32)c1 | -13.7% |  |
| CCCCc1nc(SCC(=O)Nc2nnc(C(C)C)s2)n[nH]1 | 17.1% |  |
| COc1ccc(-c2cn3cccnc3n2)cc1 | -27.3% [at 5.75 µM] |  |
| Cc1cc(C)nc(N/N=C/c2ccncc2)n1 | -3.32% |  |
| O=C(C1CCCO1)N1CCN(S(=O)(=O)c2ccc(Br)cc2)CC1 (stereo not drawn) | 37% |  |
| CNCC(O)CN1CCN(c2ccccc2OC)CC1 (stereo not drawn) | 23.6% |  |
| CN(C)c1cccc(C(=O)N2CCC(n3nccc3NC(=O)C3CCOC3)CC2)c1 (stereo not drawn) | 16.6% |  |
| O=C(Cc1cccs1)NCc1cccc(C(F)(F)F)c1 | 12.6% |  |
| CCN(CC(=O)NCc1cccs1)C(=O)c1ccc(OC)c(S(=O)(=O)N2CCOCC2)c1 | 4.92% |  |
| CC(O)c1nc2ccccc2n1Cc1ccc([N+](=O)[O-])cc1 (stereo not drawn) |  | 1.85 µM (active) |
| Cc1ccc(Cc2cnc(NC(=O)/C(C#N)=C/c3ccc(-c4cccc([N+](=O)[O-])c4)o3)s2)cc1 | 48.8% |  |
| COc1ccc(C(=O)c2c(C)c(CCC#N)n3ccccc23)c(OC)c1 | -23.2% |  |
| CC(C)CCN1CCN=C1N(C)C | 0% |  |
| Cc1noc(C)c1S(=O)(=O)N(CC(=O)NCc1ccc(Cl)cc1)c1ccc2c(c1)OCO2 | -22.2% |  |
| CC(C)(C)c1ccc(CN2C(=O)CN=C(c3ccccc3)c3ccccc32)cc1 |  | 1.31 µM (active) |
| CCCCN1C(=O)C(=O)N(CC(=O)Nc2cccc(C(C)=O)c2)C1=O | -16.1% |  |
| Cc1ccc(C2=NN(C(=O)CSc3nc(N)cc(N)n3)C(c3ccco3)C2)cc1 (stereo not drawn) | -26.7% |  |
| COc1cccc(/C=C/C(=O)OCC(=O)N2CCN(c3ccccc3)CC2)c1 | -26.3% |  |
| O=C(NCc1ccccc1Cl)C1CCN(c2ncnc3c2nc2n3CCCCC2)CC1 | 17.6% |  |
| O=C(NCc1ccccc1)C1CCN(C(=O)Cc2ccccc2)CC1 | -21.4% |  |
| COc1ccc(CN2CCN(C(=O)c3cc(C4CC4)nn3-c3ccccc3)CC2)cc1F |  | 11.7 µM (active) |
